Hits are enriched below; roughly 4% of the tested compounds scored in any of these assays.
697 NFkB inh – inhibitors of PMA/ionomycin-induced NF-kB reporter, 697 cells, primary screen, B-cell NF-kB inhibitor project, cell-based, luminescence, uHTS. 697 B-cell NF-kB luciferase reporter, 16 h. inhibition, % at 4 µM. 330,000 compounds, 0.33% hits. AID 435022, 2010; in the data active = inhibition above about 35%
Jurkat NFkB inh – inhibitors of induced NF-kB luciferase reporter, primary screen, TCR NF-kB activation inhibitor project, cell-based, luminescence, uHTS | 330,000 compounds, 0.53% hits | inhibition, % at 4 µM | Jurkat, PMA/ionomycin-induced NF-kB luciferase reporter; in the data active = inhibition above about 50%
Gli-Sufu block – Gli-Sufu pathway antagonists, primary screen, luciferase luminescence, Sufu-KO-LIGHT cells, uHTS; inhibition, % at 5 µM; Sufu-KO-LIGHT fibroblasts, Gli luciferase reporter luminescence; 340,000 compounds, 0.74% hits;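 active = inhibition above about 55%, limit read from the data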
Beta cell apopt – inhibitors of cytokine-induced beta cell apoptosis, primary screen, luminescence. INS-1E cytokine-induced death, ATP luminescence, 48 h; percent of positive-control rescue, neutral wells zero. protection from apoptosis, % (concentration not given with the values). 300,000 compounds, 0.8% hits;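 active = Every replicate reaches about 75%, or at least half do and their mean reaches it too, limit read from the data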;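 also: higher means more ATP so stronger rescue from cytokine killing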
Mdm2 MdmX PPI – inhibitors of human Mdm2-MdmX association, primary screen, cell-based, luminescence, split luciferase, SaOS-2, uHTS; Protein Mdm4 (Homo sapiens) + E3 ubiquitin-protein ligase Mdm2 (Homo sapiens), …; SaOS-2 split-luciferase Mdm2/MdmX complementation; inhibition, % at 8 µM; 330,000 compounds, 3% hits;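 active = inhibition of at least 50% at 8 µM in the primary screen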
Target sequence (O15151 whole entry, looked up): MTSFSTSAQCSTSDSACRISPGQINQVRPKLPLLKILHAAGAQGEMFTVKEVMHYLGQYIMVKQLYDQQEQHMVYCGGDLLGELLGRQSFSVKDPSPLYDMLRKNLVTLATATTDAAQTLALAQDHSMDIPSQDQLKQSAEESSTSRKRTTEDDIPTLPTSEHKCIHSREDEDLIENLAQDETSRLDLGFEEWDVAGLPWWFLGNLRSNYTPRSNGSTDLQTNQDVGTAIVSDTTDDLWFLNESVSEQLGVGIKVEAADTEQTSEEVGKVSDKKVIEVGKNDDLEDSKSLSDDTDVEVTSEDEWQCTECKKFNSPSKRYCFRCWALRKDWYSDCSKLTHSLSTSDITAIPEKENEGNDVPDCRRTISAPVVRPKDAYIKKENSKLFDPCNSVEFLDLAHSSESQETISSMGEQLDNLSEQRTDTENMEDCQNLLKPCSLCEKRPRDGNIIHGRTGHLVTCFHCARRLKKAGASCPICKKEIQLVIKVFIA
Target sequence (Q00987 whole entry, looked up): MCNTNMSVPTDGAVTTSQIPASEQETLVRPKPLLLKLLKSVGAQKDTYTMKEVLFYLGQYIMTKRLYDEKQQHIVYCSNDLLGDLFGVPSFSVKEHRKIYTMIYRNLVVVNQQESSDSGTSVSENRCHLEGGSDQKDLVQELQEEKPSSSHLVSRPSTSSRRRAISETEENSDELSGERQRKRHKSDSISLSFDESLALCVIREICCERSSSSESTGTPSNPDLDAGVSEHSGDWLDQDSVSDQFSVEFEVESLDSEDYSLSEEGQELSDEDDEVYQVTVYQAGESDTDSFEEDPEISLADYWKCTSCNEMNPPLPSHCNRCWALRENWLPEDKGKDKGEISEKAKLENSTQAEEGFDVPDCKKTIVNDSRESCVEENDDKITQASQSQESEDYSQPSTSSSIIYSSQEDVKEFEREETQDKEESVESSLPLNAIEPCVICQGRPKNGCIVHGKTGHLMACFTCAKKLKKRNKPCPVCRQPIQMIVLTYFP
Jurkat NFkB conf – PMA/ionomycin-induced NF-kB reporter inhibitors, Jurkat retest, confirmation, T-cell NF-kB inhibitor project, cell-based, luminescence, single concentration | shares compounds with Jurkat NFkB inh | Jurkat NF-kB luciferase, 16 h | inhibition, % at 4 µM | 2,700 compounds, 27% hits | AID 435020, 2010;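 active = inhibition reaching about 45% at 4 µM in either replicate, limit read from the data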
697 NFkB conf – PMA/ionomycin-induced NF-kB reporter inhibitors, 697 retest, confirmation, B-cell NF-kB inhibitor project, cell-based, luminescence, single concentration; shares compounds with 697 NFkB inh; 697 B-cell NF-kB luciferase, 16 h; inhibition, % at 4 µM; 2,000 compounds, 35% hits; AID 449746, 2010; in the data active = inhibition mostly above about 28%, no sharp cut-off; inactive = mostly below about 22%
Mdm2 MdmX conf – Mdm2-MdmX complex disruptors, retested hits, confirmation, luminescence, single concentration; shares compounds with Mdm2 MdmX PPI; Mdm2-MdmX binding, luminescent assay; inhibition, % at 8 µM; 10,000 compounds, 55% hits; AID 489028, 2010; in the data active = inhibition above about 40%
Full FLuc ctr – full-length luciferase signal inhibition, confirmation, counter-screen for Mdm2/MdmX interaction inhibitor project, cell-based, single concentration, SaOS-2 | shares compounds with Mdm2 MdmX PPI | SaOS-2 full-length luciferase counterscreen, luminescence | inhibition, % at 8 µM | 6,200 compounds, 77% hits;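 active = mean inhibition at 8 µM reaching about 37%, which flags the compound as non-specific, limit read from the data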;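 also: p53-null SaOS-2 cells with luciferase driven by a doxycycline-inducible promoter; compound on cells about two nights before reading with doxycycline added after day one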
Large screens that a line does not name were inactive (follow-up assays come after a bar, where shown).

O=C(O)c1cccc(COc2ccccc2Cl)c1	697 NFkB inh 67.0, Jurkat NFkB inh 81.9, Mdm2 MdmX PPI 68.9 | Jurkat NFkB conf 78.4 | 697 NFkB conf 42.8 | Mdm2 MdmX conf 68.7 | Full FLuc ctr 50.0
COc1ccc(C2NN=C(c3c[nH]c4ccccc34)C2O)cc1 (configuration not stated)	none
CC1CCN(C(=O)CCCOc2cc(=O)n(C)c3ccccc23)CC1	697 NFkB inh 38 | 697 NFkB conf 38
CNS(=O)(=O)c1cc(Br)ccc1S(=O)c1ccccc1C(=O)O (configuration not stated)	none
CCOC(=O)c1ccc(Nc2nc(N)c3cc(OC)c(OC)cc3n2)cc1	Jurkat NFkB inh 74.0, Mdm2 MdmX PPI 84.6 | Jurkat NFkB conf 89.7 | Mdm2 MdmX conf 83.5 | Full FLuc ctr 48.9
COc1ccc(C(=O)Nc2nc3cc4c(cc3s2)OCO4)c(OC)c1	none | Jurkat NFkB conf inactive
COc1ccc(C(=O)N(Cc2ccccc2)Cc2cc3cc4c(cc3[nH]c2=O)OCCO4)cc1	Jurkat NFkB inh 54.9, Mdm2 MdmX PPI 51.5 | Jurkat NFkB conf inactive | Mdm2 MdmX conf 65.0 | Full FLuc ctr 50.8
Cn1c(SC2=CS(=O)(=O)c3ccccc32)nc2ccccc21	Jurkat NFkB inh 73.9, Mdm2 MdmX PPI 70.3 | Jurkat NFkB conf inactive | Mdm2 MdmX conf 53.1 | Full FLuc ctr inactive
Cc1cc(N2CCOCC2)n2ncc(-c3ccc(Cl)cc3)c2n1	Mdm2 MdmX PPI 62.1 | Jurkat NFkB conf inactive | 697 NFkB conf inactive | Mdm2 MdmX conf 73.5 | Full FLuc ctr 194.6
COc1ccc(/C=N/NC(=O)c2ccc(CSc3nc(C)cc(C)n3)cc2)cc1O	none
COc1ccc(C)c2sc(=NC(=O)c3ccc(C(C)=O)cc3)n(C)c12	none | Jurkat NFkB conf inactive | 697 NFkB conf inactive
O=C(Nc1ccccc1)C1Cc2ccccc2CN1C(=O)c1ccco1 (configuration not stated)	none | Jurkat NFkB conf inactive
COc1ccc(CNC(=O)c2csc(Cc3ccccc3)n2)cc1	none
COc1ccc2[nH]c3c(c2c1)CCNC3C1CC=C(C)CC1 (configuration not stated)	Jurkat NFkB inh 58.0, Mdm2 MdmX PPI 66.6 | Jurkat NFkB conf inactive | Mdm2 MdmX conf 60.7 | Full FLuc ctr 57.4
CC(OC(=O)c1ccc(-c2ccc(O)cc2)cc1)C(=O)NC1CCCCC1C (configuration not stated)	none
COc1ccc(Nc2nc(N)c(C(=O)c3ccc(OC)cc3)s2)cc1	Mdm2 MdmX PPI 50.3 | Jurkat NFkB conf inactive | Mdm2 MdmX conf 59.1 | Full FLuc ctr 59.5
CCN1C(=O)C(=Cc2cccc(OC)c2Oc2ccc([N+](=O)[O-])cc2[N+](=O)[O-])SC1=S	Jurkat NFkB inh 68.5, Beta cell apopt 98.8, Mdm2 MdmX PPI 100.3 | Jurkat NFkB conf inactive | Mdm2 MdmX conf 95.5 | Full FLuc ctr inactive
C=CCn1c(C)cc(C(=O)CN2C(=O)c3ccccc3S2(=O)=O)c1C	697 NFkB inh 66.1, Jurkat NFkB inh 88.8, Gli-Sufu block 89.2, Mdm2 MdmX PPI 74.5 | Jurkat NFkB conf 48.9 | 697 NFkB conf 45.4 | Mdm2 MdmX conf 78.7 | Full FLuc ctr 53.0
COC(=O)c1ccc(C(=O)NC2CCCc3c2cnn3-c2ccc(C)c(C)c2)cc1 (configuration not stated)	Jurkat NFkB inh 59.7, Mdm2 MdmX PPI 59.9 | Jurkat NFkB conf 59.0 | Mdm2 MdmX conf 72.3 | Full FLuc ctr 59.1
Cc1nc(Nc2ccc(C(=O)O)cc2)sc1-c1ccccc1	none | 697 NFkB conf inactive
CC(C)(C)[C@H](N)C(=O)N[C@H]1CCC2C3CC=C4C[C@@H](O)CC[C@]4(C)C3CC[C@@]21C (some centres not stated)	Jurkat NFkB inh 61.4, Mdm2 MdmX PPI 100.2 | Jurkat NFkB conf inactive | Mdm2 MdmX conf 100.2 | Full FLuc ctr 51.5
Cc1ccnc2c1ccc1c(C)ccnc12	Jurkat NFkB inh 76.3, Gli-Sufu block 90.8, Beta cell apopt 102.3, Mdm2 MdmX PPI 84.0 | Jurkat NFkB conf 74.7 | Mdm2 MdmX conf 85.2 | Full FLuc ctr inactive
Cc1nc(NC2=NCN(CCCN3CCOCC3)CN2)nc2c(C)cccc12	Jurkat NFkB inh 64.0, Mdm2 MdmX PPI 97.3 | Jurkat NFkB conf inactive | Mdm2 MdmX conf 96.4 | Full FLuc ctr inactive
C=CCSc1nc2ccccc2n1C(=O)/C=C/c1cc(OC)c(OC)c(OC)c1	Jurkat NFkB inh 63.9, Mdm2 MdmX PPI 100.2 | Jurkat NFkB conf inactive | Mdm2 MdmX conf 94.9 | Full FLuc ctr inactive
CC1=NN(C(N)=S)C(=O)C1N=Nc1ccc(F)cc1 (configuration not stated)	none (no result: Beta cell apopt)
COc1ccc(COC(=O)c2cc([N+](=O)[O-])ccc2N2CCOCC2)cc1F	Jurkat NFkB inh 93.3, Mdm2 MdmX PPI 72.2 | Jurkat NFkB conf 64.8 | Mdm2 MdmX conf 77.9 | Full FLuc ctr 124.8
COc1ccc2nc(Nc3nc(CSc4nc5ccccc5s4)cc(=O)[nH]3)nc(C)c2c1	none (no result: Gli-Sufu block, Beta cell apopt)
COc1ccc(S(=O)(=O)N2c3cc(C)ccc3OCC2C(C)(C)C)cc1 (configuration not stated)	Jurkat NFkB inh 51.1, Mdm2 MdmX PPI 55.9 | Jurkat NFkB conf inactive | Mdm2 MdmX conf 61.2 | Full FLuc ctr 63.2
CCN(CC)c1ccc2c(C)c(Cl)c(=O)oc2c1	none
CCCCn1cnc2c(c(-c3ccccc3)c(-c3ccccc3)n2Cc2ccco2)c1=N	Jurkat NFkB inh 81.1, Beta cell apopt 113.6, Mdm2 MdmX PPI 97.9 | Jurkat NFkB conf inactive | Mdm2 MdmX conf 73.2 | Full FLuc ctr 59.7
O=C(Nc1ccc(-c2nc3cccnc3s2)cc1)c1cccnc1Cl	none | Jurkat NFkB conf inactive
O=C(Nc1ccc2c(c1)CCC2)Nc1ccc(F)cc1F	none | Jurkat NFkB conf inactive
O=C(c1cc(-c2ccc(Cl)cc2Cl)on1)N1CCCCCC1	none (no result: Gli-Sufu block) | Jurkat NFkB conf inactive
COCCN1C(=O)/C(=C/c2ccc(N3CCCC3)cc2C)SC1=S	none
